In the library only some 9.2% were active in any assay of this set; here they are far more common.
FLuc counter: inhibits or activates purified firefly luciferase, miR-21 counter-screen | Potency, µM (top dose mostly 57.5 µM), hits mostly inhibitors | actives 6.9% (n = 360,000) | P08659 | AID 588342 | purified FLuc, Km substrates, luminescence inhibition; note: nearly all actives have a fitted effect of over 55% in size
Target sequence (P08659 whole entry, looked up): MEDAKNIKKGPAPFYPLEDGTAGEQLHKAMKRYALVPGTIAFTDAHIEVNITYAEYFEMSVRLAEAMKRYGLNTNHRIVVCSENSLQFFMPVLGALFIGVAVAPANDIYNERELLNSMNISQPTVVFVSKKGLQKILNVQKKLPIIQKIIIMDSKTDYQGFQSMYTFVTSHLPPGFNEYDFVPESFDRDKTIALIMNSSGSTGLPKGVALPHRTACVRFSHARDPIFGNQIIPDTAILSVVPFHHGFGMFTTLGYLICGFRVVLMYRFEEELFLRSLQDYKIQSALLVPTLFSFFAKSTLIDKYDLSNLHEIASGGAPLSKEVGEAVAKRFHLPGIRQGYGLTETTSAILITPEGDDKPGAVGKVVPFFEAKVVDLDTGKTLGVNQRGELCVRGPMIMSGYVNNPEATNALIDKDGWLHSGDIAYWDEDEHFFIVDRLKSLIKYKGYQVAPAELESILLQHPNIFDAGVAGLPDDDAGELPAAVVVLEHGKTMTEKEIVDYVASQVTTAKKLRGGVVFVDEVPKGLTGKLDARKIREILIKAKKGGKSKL
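Purified P. pyralis luciferase, 10 nM final, with Km-level 10 uM D-luciferin and 10 uM ATP in 50 mM Tris acetate pH 7.5, 10 mM Mg acetate, 0.01% Tween-20, 0.05% BSA; 6-point qHTS titration about 60 µM downward; luminescence read.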
NPC1 prom act: activators of NPC1 promoter; Huh7 NPC1 promoter luciferase reporter, 24 h; Potency, µM (titrated, usually from 9.22 µM), actives largely listed as activators; actives 2.4% (n = 320,000); note: nearly all actives have a fitted effect of over 60% in size
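Stable NPC1-promoter luciferase Huh7 line; cpd (DMSO) 24 h, 37 °C, 5% CO2; Amplite luciferase reagent 10 min RT; luminescence readout. qHTS format.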
ELG1 genotox: induces genotoxicity in HEK293T cells with luciferase-tagged ELG1; HEK293T ELG1-luciferase reporter, luminescence, 16 h; Potency, µM (highest dose often 46 µM), usual class: activators; actives 1.3% (n = 330,000); note: nearly all actives have a fitted effect of over 60% in size
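DMSO vehicle served as control against compound-treated ELG1-luciferase HEK293T cells; exposure lasted 16 hr at 37 °C and 5% CO2, followed by ONE-Glo luminescence detection after 30 min.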
Rab9 promoter act: activators of Rab9 promoter; Huh7 Rab9 promoter-luciferase reporter, luminescence, 24 h; Potency, µM (top dose mostly 9.22 µM), usual class: activators; actives 2.8% (n = 320,000); AID 485297; note: nearly all actives have a fitted effect of over 60% in size
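Quantitative HTS format; Huh7 Rab9-luciferase reporter cells (1500/well) receive compound 2 h post-plating, incubate 24 h at 37 °C, then get luciferase reagent for 10 min before luminescence reading.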
SMN2 splice enh: SMN2 splice variant enhancement; HEK293 SMN2-luciferase splicing reporter, luminescence, 30-36 h; Potency, µM (highest dose often 46.1 µM), actives largely listed as activators; actives 2.8% (n = 210,000); AID 1458; note: nearly all actives have a fitted effect of over 55% in size
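HEK293 cells carry an SMN2 minigene-luciferase reporter in which exon 7 inclusion puts luciferase in frame. Cells were seeded at 2000 cells/well, attached for 10-12 hours, then exposed to compounds for 30-36 hours at 37C before ONE-Glo luminescence.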
ELG1 DNA repair: blocks ELG1-dependent DNA repair in HEK293T cells | HEK293T ELG1-luciferase reporter, luminescence, 16 h; DNA damage induced by 5-fluorouridine | Potency, µM (highest dose often 46.1 µM), usual class: inhibitors | actives 2.3% (n = 330,000); note: nearly all actives have a fitted effect of over 55% in size
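In this reporter screen, reduction of luminescence relative to DMSO vehicle indicated activity. Compounds and 5-fluorouridine were added together to 2,000 cells per well, incubated for 16 hr at 37 °C, then developed with ONE-Glo.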
Numbers stand for hits; – = inactive; ? = inconclusive; · = no result given; [ ] = remark or other dose. Calls come from the whole dose curve; as a rule, active = well fitted curve in the direction sought with a large enough effect; inconclusive = small, poorly fitted or top-dose-only effect, or another doubt; inactive = no such curve, though single readings can be large; an effect the other way counts as inactive or inconclusive.

SMILES	FLuc counter	NPC1 prom act	ELG1 genotox	Rab9 promoter act	SMN2 splice enh	ELG1 DNA repair
CCOc1cccc(/C=N/NC(=S)Nc2cc(S(=O)(=O)N3CCOCC3)ccc2N2CCOCC2)c1O	?	–	–	–	–	5.8µM
COc1cc(CNS(=O)(=O)CCl)cc(OC)c1OC	–	–	–	–	·	–
CC(=O)c1ccc(S(=O)(=O)N2CCN(CC(=O)NC(=O)NC3CCCCC3)CC2)cc1	–	–	–	–	·	–
COc1ccc(/C=N/Nc2ccccn2)c(OC)c1OC	17µM	?	?	?	?	–
O=C(CSc1ccc(Cl)cc1)Nc1cccc(-c2nc3ncccc3o2)c1	–	–	–	–	–	?
CSc1ccc(C2c3[nH]c4ccccc4c3CCN2C(=O)c2cc(C)n(C)n2)cc1 (stereo unspecified)	16.9µM	–	?	?	?	?
Cc1nc(-c2ccc(NS(=O)(=O)c3ccccc3)cc2)cs1	–	–	–	–	–	–
COC(=O)c1cc(-c2ccc(Cl)cc2Cl)n[nH]1	15µM	–	?	–	–	?
CC(C)c1ccc(NC(=O)CC2NCCNC2=O)cc1 (stereo unspecified)	–	·	·	·	–	·
Cc1cc(C)n2ncc(/C(N)=N/OC(=O)Nc3ccccc3)c2n1	26.9µM	–	–	–	·	?
COc1ccc(S(=O)(=O)Nc2cc(-c3cn4cccc(C)c4n3)ccc2C)cc1C	?	·	·	·	–	·
CCOc1cc(-c2nc(-c3ccccc3OC)no2)cc(OCC)c1OCC	–	–	–	–	?	?
CC(=O)Nc1nc(COc2ccc3ccccc3c2)cs1	12µM	2.82µM	?	6.31µM	–	?
CCOc1ccc(CCNC(=O)c2[nH]c3cc(OC)ccc3c2Sc2ccccc2)cc1OCC	–	·	·	·	·	·
Cc1ccc(CS(=O)(=O)Cc2ccc(C(=O)NC3CCCCCC3)o2)cc1	–	–	–[9.26 µM]	–	·	18µM
O=C(Cn1ncc(Cl)c(Cl)c1=O)NC1CCCCC1	·	–	–	–	·	?
COc1ccc(Br)c(C(=O)Nc2cccc(S(=O)(=O)N3CCOCC3)c2)c1	–	–	–	–	·	–
O=C(NC1CC1)C1CC(=O)N(c2ccc(F)cc2)C1 (stereo unspecified)	–	–	–	–	·	–
C=CCSc1nccc(-c2nn(-c3ccc(C)cc3)ccc2=O)n1	–	–	–	–	–	7.3µM
COc1ccc(-c2noc(C3CCCN(C(=O)CCc4ccccc4)C3)n2)cc1 (stereo unspecified)	–	–	?	–	–	?
CCc1ccc(NC(=O)c2ccc3c(O)c(S(=O)(=O)c4ccccc4)c(=O)[nH]c3c2)cc1	4.3µM	·	·	·	·	·
COc1ccc(-c2cc(C(=O)OCC(=O)NC3CC3)c3ccccc3n2)cc1	3.8µM	–	–	–	·	–
O=C(Nc1nccs1)c1ccc2c(c1)OCO2	6.01µM	2.24µM	?	1.58µM	·	?
C=CC[C@H](CC(=O)OC(C)(C)C)C(=O)OC[C@@H]1CCCN1C(=O)[C@@H](CC=C)CC(=O)N[C@H](CO)Cc1ccccc1	·	·	–	·	·	?
CC1CCN(C(=O)c2cc(-c3ccc4c(c3)OCO4)on2)CC1	2.69µM	0.631µM	2.91µM	1.12µM	·	?
SMILES	FLuc counter	NPC1 prom act	ELG1 genotox	Rab9 promoter act	SMN2 splice enh	ELG1 DNA repair
COc1ccc(-n2cc(CNCCN3CCOC3=O)c(-c3ccccc3Cl)n2)cc1	17µM	–	–	–	·	–
CC(CNC(=O)c1sc2ncccc2c1-n1cccc1)c1ccccc1 (stereo unspecified)	–	·	·	·	·	·
O=C(CNCC1CCCO1)Nc1ccc([N+](=O)[O-])cc1C(=O)Nc1ccccc1F (stereo unspecified)	–	–	–	–	–	?
CN(C)S(=O)(=O)c1ccc(C(=O)OC2CCOC2=O)cc1 (stereo unspecified)	–	–	–	–	·	–
COc1ccc(/C=C2\SC(=S)N(CCC(=O)NCCCN3CCOCC3)C2=O)cc1	17µM	–	–	–	·	–
Cc1nc2cc(NC(=O)N3CCCCC3)ccc2n1C	?	–	?	–	13µM	?
CC1CCCCN1CCNC(=O)c1ccc(Cn2c(SCc3ccccc3)nc3cccnc32)cc1 (stereo unspecified)	13µM	·	·	·	–	·
O=C(COC(=O)C1CC2C=CC1C2)Nc1ccccc1[N+](=O)[O-] (stereo unspecified)	·	·	–	·	·	–
Cc1nc(N/N=C/c2ccc(Br)cc2)cc(N2CCOCC2)n1	–	–	–	–	·	15µM
CCc1cccc(C)c1NC(=O)CCS(=O)(=O)c1ccc2c(c1)oc(=O)n2C	–	·	·	·	·	·
C/C(=N\NC(=O)OC(C)(C)C)c1ccccc1Br	21.3µM	?	?	?	–	?
O=C(CN(c1ccc(F)cc1)S(=O)(=O)c1ccccc1)NC1CC2CCC1C2 (stereo unspecified)	–	–	–	–	·	–
O=C(/C=C/c1ccccc1)N1CCCN(C(=O)/C=C/c2ccccc2)CC1	?	–	–	–	–	–
C/C(=N\NC(=O)c1ccc(Cl)cc1)c1ccccn1	7.6µM	?	3.3µM	–	·	?
COc1ccc(-n2c(-c3ccco3)nc3c(cnn3-c3ccc(Cl)cc3)c2=O)cc1	–	·	·	·	–	·
COc1ccc(C(=O)/C=C/Nc2cc(C)ccn2)cc1	0.48µM	0.4µM	?	0.32µM	·	?
O=C(Cc1c(Cl)cccc1Cl)N1CCN(S(=O)(=O)c2cccs2)CC1	–	–	–	–	·	–
CN(C)C(=O)CSc1nnc(-c2cc(-c3cccs3)nc3ccccc23)o1	–	–	–	–	–	11.6µM
COc1ccc(NC(=S)N(CCc2nc3cc(C)c(C)cc3[nH]2)Cc2cccnc2)cc1	–	–	–	–	–	16µM
COc1ccc(C(=O)Nc2nc(CC(=O)NCc3ccc(F)cc3)cs2)cc1	?	–	–	?	·	?
CN(C(=O)Nc1ccc(Cl)cc1Cl)C1CCCC1	19µM	?	?	3.98µM	·	?
Cc1cccc(N2C(=O)CS(=O)(=O)C23C(=O)N(Cc2c(F)cccc2Cl)c2ccccc23)c1 (stereo unspecified)	–	·	·	·	·	·
Cc1cccc(-n2ncc3c(N4CCC5(CC4)OCCO5)ncnc32)c1	6.7µM	2.8µM	?	2.5µM	·	?
Cc1nn(-c2ccccc2)c(C)c1C(=O)OCc1ccc(C#N)cc1	?	–	–	–	·	?
CCOC(=O)C1CCN(C(C(=O)Nc2ccc3c(c2)OCCO3)c2ccccc2)CC1 (stereo unspecified)	–	–	–	–	–	–
CCc1cccc(C)c1Nc1nn2c(=O)c3ccccc3nc2s1	–	·	·	·	·	·
COc1ccc(N=Cc2nc(-c3ccccc3)oc2OC(C)=O)cc1	–	–	–	–	·	?
CCc1ccc(C(=O)CCC2CCCCC2=O)cc1 (stereo unspecified)	12µM	?	18µM	?	–	?
Cc1ccc(C(=O)COC(=O)COc2ccccc2C)cc1	?	–	–	–	·	–
O=C(O)COc1ccccc1/C=N/NC(=O)CSc1nnc(SCc2cccc3ccccc23)s1	19µM	–	–	–	·	–

From PubChem
